Records with an inconclusive call do not appear. Calls of active or inactive are those of the source. Calls come from the whole dose curve. Starred links: 1 amine or outer side, 2 acyl side, 3 side chain; linkers in the order of their positions; H or OH if unused. Positions of bridges follow the written chain, without caps; N, C: chain ends. Non-standard residues stand in square brackets, D forms with d. Residues, ends and D or L forms follow the SMILES beside them. *: point of attachment. X1 = NC1=N[C@@H](O)C[C@@H]([C@@H](N[*:1])C(=O)[*:2])N1; ΔAla(Z-3-ureido) = NC(=O)N/C=C(\N)C(=O)O; β3hOrn = NCCC[C@H](N)CC(=O)*; Dap = NC[C@H](N)C(=O)O

A short description of the first assay: qHTS Assay for Lipid Storage Modulators (AID 1519). For activity change, negative = inhibition: % is set by controls: 0 for no effect and ±100 for the full control effect. The conditions noted are these: Drosophila S3 cells, BODIPY lipid droplet/cell ratio, laser cytometry; at 25.7 µM (top of the series); cells loaded with oleic acid. In a few lines:
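Cells seeded at 5,000 per well were treated with compounds over a concentration series and loaded with oleic acid (400 uM, as added). Lipid droplet fluorescence (488 nm excitation, 500-530 nm channel) was read by laser-scanning cytometry and normalized to 20 uM Triacsin C.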
On the technique in general: qHTS replaces the single test concentration by a dilution series.
As for `CN(C)CCO[C@@H](c1ccc(Cl)cc1)c1ccccn1`, the activity change, negative = inhibition is -4.98% (inactive).
Take `O=C(O)COCCN1CCN([C@@H](c2ccccc2)c2ccc(Cl)cc2)CC1`: the activity change, negative = inhibition was 0.348% (inactive).
Same read-out and setting: the same measure for `CC(=O)O[C@H]1C[C@H]2CC[C@@H]3[C@@H](CC[C@]4(C)[C@H](OC(C)=O)[C@H]([N+]5(C)CCCCC5)C[C@@H]34)[C@]2(C)C[C@H]1[N+]1(C)CCCCC1`: -3.97% (inactive).
Still for that read-out and setting: the same measure for `CCN(CC)CCOC(=O)[C@@H](Cc1cccc2ccccc12)C[C@@H]1CCCO1`: -5.4% (inactive); for `Clc1ccc([C@H](Cn2ccnc2)OCc2c(Cl)cccc2Cl)c(Cl)c1`: -0.836% (inactive).
On the same count and under the same terms, the same measure for `C[C@@H](CNC1CCCCC1)OC(=O)c1ccccc1`: -3.84% (inactive).
Turning to `CC[C@H](CO)NCCN[C@@H](CC)CO`, the activity change, negative = inhibition was -0.966% (inactive).
For `CC[N+]1(C)[C@@H]2CC[C@H]1CC(OC(=O)[C@H]1CC[C@@](C(=O)OC3C[C@H]4CC[C@@H](C3)[N+]4(C)CC)(c3ccccc3)c3ccccc31)C2` (stereo partly drawn), the activity change, negative = inhibition was -4.59% (inactive).
Consider `C[C@@]12C=CC(=O)C=C1CC[C@H]1[C@H]3CC[C@](O)(C(=O)CO)[C@]3(C)CC(=O)[C@@H]12`, for which the activity change, negative = inhibition is -0.593% (inactive).
Still for that read-out and setting: the same measure for `CO[C@@H]1C=CO[C@]2(C)Oc3c(C)c(O)c4c(O)c(c(C=NN5CCN(C)CC5)c(O)c4c3C2=O)NC(=O)C(C)=CC=C[C@H](C)[C@H](O)[C@H](C)[C@H](O)[C@H](C)[C@H](OC(C)=O)[C@H]1C`: -0.87% (inactive).

Still in this assay, the particulars now being: Drosophila S3 cells, BODIPY lipid droplet/cell ratio, laser cytometry; at 57.5 µM (top of the series); cells loaded with oleic acid.
Take `COc1ccc(CNc2ncncc2-c2ccccc2CN(C)C)c(OC)c1`: the activity change, negative = inhibition was 6.9% (inactive).
The same measure, in the same setting: the value for `O=C(c1cc(C(F)(F)F)cc(C(F)(F)F)c1)N1CCC[C@@]2(CCN(c3ccccn3)C2)C1` was -14.3% (inactive); that for `CN1CCC2(CC1)CCN(C(=O)c1ccncc1)CC2` was -3.65% (inactive).

Still in this assay, the particulars now being: Drosophila S3 cells, BODIPY lipid droplet/cell ratio, laser cytometry; measured here: cell count channel max response; cells loaded with oleic acid.
As to `CC[C@]1(c2ccccc2)NC(=O)N(C)C1=O`, the max response is 11.1%.
The same measure, in the same setting: the value for `CN1CCO[C@H](c2ccccc2)c2ccccc2C1` was -10.4%.
On to `C[C@H](CCC(=O)O)[C@H]1CC[C@@H]2[C@@H]3[C@@H](O)C[C@H]4C[C@@H](O)CC[C@@]4(C)[C@H]3CC[C@@]21C`, for which the max response was -2.48%.
For the compound `C=CCO[C@@H](Cn1ccnc1)c1ccc(Cl)cc1Cl`, the max response is -10.1%.
The same measure, in the same setting: the same measure for `CN(C/C=C\c1ccccc1)Cc1cccc2ccccc12`: -24.2%.
On the same count and under the same terms, the same measure for `CC(C)(CO)[C@H](O)C(=O)NCCC(=O)O`: 7.75%.
Still for that read-out and setting: the same measure for `C[N+]1(C)CC[C@@H](OC(=O)[C@@](O)(c2ccccc2)C2CCCC2)C1`: -7.92%; for `CCN(CCCCOC(=O)c1ccc(OC)c(OC)c1)[C@@H](C)Cc1ccc(OC)cc1`: -7.41%.
Take `O=C(O)c1cc2ccccc2c(Cc2cc3ccccc3c(C(=O)O)c2O)c1O` (tested in a mixture with another compound): the max response was -8.55%.
For the compound `C[C@H](NCCC(c1ccccc1)c1ccccc1)c1ccccc1`, the max response was -21.2%.
The same measure, in the same setting: the same measure for `CCC(=O)OCC(=O)[C@@]1(OC(=O)CC)[C@H](C)C[C@@H]2[C@@H]3[C@H]([C@@H](O)C[C@@]21C)[C@]1(C)C=CC(=O)C=C1C[C@@H]3Cl`: -9.62%.
With `C[C@H](C(=O)O)c1cccc(Oc2ccccc2)c1`, the max response was determined as 0.75%.
On the same count and under the same terms, the value for `NCCC[C@H](N)CC(=O)N[C@H]1CNC(=O)[C@@H]([C@@H]2C[C@H](O)N=C(N)N2)NC(=O)/C(=C/NC(N)=O)NC(=O)[C@@H](CO)NC(=O)[C@@H](CO)NC1=O` (β3hOrn-[Dap][dS][dS][ΔAla(Z-3-ureido)][X1]; lactam 1-C) was -7.09%.
As to `CC1(C)[C@@H](OC(=O)CCC(=O)O)CC[C@@]2(C)[C@H]1CC[C@@]1(C)[C@H]2C(=O)C=C2[C@H]3C[C@](C)(C(=O)O)CC[C@]3(C)CC[C@@]21C`, the max response is -1.7%.
Turning to `CCOC(=O)O[C@@H](C)OC(=O)[C@@H]1N2C(=O)[C@@H](NC(=O)[C@@H](N)c3ccccc3)[C@H]2SC1(C)C`, the max response is 3.59%.
`C#C[C@@]1(OC(C)=O)CC[C@@H]2[C@@H]3CCC4=C[C@@H](OC(C)=O)CC[C@H]4[C@H]3CC[C@]21C`: the max response is -9.18%.
Still for that read-out and setting: the same measure for `CC#C[C@@]1(O)CC[C@H]2[C@@H]3CCC4=CC(=O)CCC4=C3[C@H](c3ccc(N(C)C)cc3)C[C@]21C`: -7.59%.
On the same count and under the same terms, the same measure for `Cc1ccsc1/C=C\C1=NCCCN1C`: -9.18%.
On the same count and under the same terms, the value for `Cc1cccc(CN2CCN([C@@H](c3ccccc3)c3ccc(Cl)cc3)CC2)c1` was -11.7%.
Regarding `C[C@@H]1[C@H]2CC[C@@H]3[C@@H]4CC=C5C[C@@H](N(C)C)CC[C@]5(C)[C@@H]4CC[C@@]32CN1C`, the max response was -4.62%.

Values taken from PubChem BioAssay (NCATS).
